Data on five compounds can be found in PubChem BioAssay (NCATS).

Molecules are shown by their SMILES. Inconclusive results are not listed. The source made the active and inactive calls. The call rests on the fitted dose curve; in most records, active means well fitted cell-killing curve with a large enough effect; inconclusive means small, poorly fitted or top-dose-only effect, or effect the other way; inactive means flat fitted curve, though single readings scatter.
On the % scale 0 is the no-effect control and ±100 the full control effect; potency means the concentration at half of the fitted maximal effect.

One test deals with CASKI. Kind of test: Primary qHTS to identify gynecologic anti-cancer compounds using libraries of approved drugs and bioactive compounds (AID 1345084). Further: nearly all actives have a fitted effect of over 55% in size. The following applies: Gynecologic cancer cell panel viability, ATPlite luminescence, 48 h; series mostly up to 57.5 µM; activity change, negative = cytotoxicity: at the top concentration. In a few lines: (§1)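 Measured: luminescence after ATPlite addition (15 min, RT). Exposure: 48 h, 37 C, 5% CO2.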
For the compound `Cc1cnc(Nc2ccc(CN3CCOCC3)cc2)nc1Nc1cccc(S(=O)(=O)NC(C)(C)C)c1`, the Potency is 8.91 µM (active). Same read-out and setting: to `CS(=O)(=O)N1CCc2c(-c3cnc(N)nc3)nc(N3CCOCC3)nc21` belongs 2 µM (active). With `C=CC(=O)Nc1ccc2ncnc(Nc3ccc(OCc4cccc(F)c4)c(Cl)c3)c2c1`, the Potency was 14.1 µM (active).

In another test the test system is HeLa. The description is as above. The following applies: Gynecologic cancer cell panel viability, ATPlite luminescence, 48 h; series mostly up to 57.5 µM; activity change, negative = cytotoxicity: at the top concentration. In a few lines:
as §1
Take `Cc1cnc(Nc2ccc(CN3CCOCC3)cc2)nc1Nc1cccc(S(=O)(=O)NC(C)(C)C)c1`: the Potency is 1 µM (active). With `c1cc(N[C@@H]2CCNC2)nc(-c2cnc3ccc(-c4cn[nH]c4)cn23)c1`, the “activity change, negative = cytotoxicity” value is -21% (inactive).

For `COc1cc(CCc2cc(NC(=O)c3ccc(N4C[C@@H](C)N[C@@H](C)C4)cc3)n[nH]2)cc(OC)c1`, the Potency is 25.1 µM (active). For `CS(=O)(=O)N1CCc2c(-c3cnc(N)nc3)nc(N3CCOCC3)nc21`, the Potency is 3.55 µM (active). `C=CC(=O)Nc1ccc2ncnc(Nc3ccc(OCc4cccc(F)c4)c(Cl)c3)c2c1`: the “activity change, negative = cytotoxicity” value is -1.42% (inactive).
